Measured values as given in article PMC6664820, “Novel natural and synthetic inhibitors of solute carriers SGLT1 and SGLT2” (Pharmacology Research & Perspectives, 2019).
The whole screen tested about 1,900 compounds, of which about 40 (2%) showed an effect of 50% or more. Only a selection was taken, and strong results are over-represented in it overall. Residues, ends and D or L forms follow the SMILES beside them.

What follows are compounds tested against human SGLT1 (hSGLT1) (human, UniProt P13866) (assay: primary screen, percent of control activity; higher = less effect of the substance). Settings: 50 µM.
Set-up: single well
Method: Two days before the assay, CHO‐wild type and CHO‐hSGLT1 cells were seeded in maintenance medium at 25 000 cells/well in clear‐bottom black 96‐well cell culture plates. Before the assay, cells were washed 3 times with 150 μL/well D‐glucose free DMEM with 0.3% (w/v) BSA. Library compounds at 50 μmol/L (singlicate) prepared in D‐glucose free DMEM with 160 μmol/L 1‐NBD‐glucose and 0.3% (w/v) BSA and negative controls (triplicate) were added at 100 μL/well and placed in a humidified incubator at 37°C with 5% CO2 for 90 minutes. Next, cells were washed 3 times with DMEM with 0.3% (w/v) BSA (150 μL/well). Care was taken to remove all medium after the last wash. Finally, 1‐NBD‐glucose was extracted from the cells by adding 10 μL/well isopropanol and orbital shaking for 5 minutes at 600 rpm, followed by incubation in the dark for 30 minutes. Fluorescence was measured on a Tecan Infinite M200 Microplate Reader (Tecan, Männedorf, Switzerland) with excitation at 445 nm and emission at 525 nm. The amount of 1‐NBD‐glucose taken up by the CHO‐wild type or CHO‐hSGLT1 cells in the presence or absence of test compounds was interpolated from 1‐NBD‐glucose calibration standards. The background uptake by CHO‐wild type was subtracted from the uptake by CHO‐hSGLT1. Background corrected uptake with test compound was expressed as a percentage of corrected uptake without test compound.

Sequence of human SGLT1 (hSGLT1) (P13866 whole entry, looked up): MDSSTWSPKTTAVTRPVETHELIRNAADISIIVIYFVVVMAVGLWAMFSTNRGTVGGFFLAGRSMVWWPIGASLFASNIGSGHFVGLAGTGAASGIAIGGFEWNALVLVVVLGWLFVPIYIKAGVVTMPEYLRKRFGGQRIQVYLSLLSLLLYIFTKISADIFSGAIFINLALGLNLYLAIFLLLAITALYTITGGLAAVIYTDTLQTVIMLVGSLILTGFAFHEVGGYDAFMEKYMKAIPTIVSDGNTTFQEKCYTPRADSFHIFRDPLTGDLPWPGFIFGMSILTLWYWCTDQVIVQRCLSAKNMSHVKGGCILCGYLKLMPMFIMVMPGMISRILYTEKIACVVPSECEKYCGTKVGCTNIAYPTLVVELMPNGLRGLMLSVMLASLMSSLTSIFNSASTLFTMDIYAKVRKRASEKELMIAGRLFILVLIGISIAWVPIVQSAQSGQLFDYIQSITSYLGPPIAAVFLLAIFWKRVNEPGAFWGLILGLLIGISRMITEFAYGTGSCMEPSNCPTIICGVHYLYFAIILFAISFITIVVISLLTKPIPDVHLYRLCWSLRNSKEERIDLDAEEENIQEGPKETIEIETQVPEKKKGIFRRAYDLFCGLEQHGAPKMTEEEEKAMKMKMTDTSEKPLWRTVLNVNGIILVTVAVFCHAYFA

SMILES | NORMALIZED SGLT1 ACTIVITY (%)
C=C1C(C2(C)C=CC(=O)C(C)(C)C2CC(=O)OC)CC[C@@]2(C)[C@H](c3ccoc3)OC(=O)C3OC132 (stereo partly shown) | 86
CN1CCC(=C2c3ccccc3Sc3ccccc32)CC1.O=C(O)/C=C\C(=O)O | 36
O=[N+]([O-])O[C@H]1CO[C@H]2[C@@H]1OC[C@H]2O[N+](=O)[O-] | 100
CCCCC[C@H]1C(=O)O[C@H](C)[C@H](NC(=O)c2cccc(NC=O)c2O)C(=O)O[C@@H](C)[C@@H]1OC(=O)CC(C)C | 220
Cn1nnnc1SCC1=C(C(=O)[O-])N2C(=O)C(NC(=O)C(O)c3ccccc3)C2SC1.[Na+] (stereo not shown) | 150
N[C@H](C(=O)O)[C@@H]1CC(Cl)=NO1 | 89
COc1ccc(C(=O)c2ccccc2O)c(O)c1 | 111
CCC(C)(C)C(=O)O[C@H]1C[C@@H](C)C=C2C=C[C@H](C)[C@H](CC[C@@H]3C[C@@H](O)CC(=O)O3)[C@H]21 | 96
CCCCCCCCCCCCCCCC[N+](C)(C)C.[Br-] | 19
Nc1ccn(C2O[C@H](CO)[C@@H](O)[C@H]2O)c(=O)n1 (stereo partly shown) | 107
Cc1ccsc1/C=C/C1=NCCCN1C.O=C(O)CC(O)(CC(=O)O)C(=O)O | 91
COC(=O)[C@@]1(C)CCC[C@]2(C)c3ccc(O)c(C(C)C)c3CCC12 (stereo partly shown) | 138
CCCCC1=NC2(CCCC2)C(=O)N1Cc1ccc(-c2ccccc2-c2nnn[nH]2)cc1 | 117
CC(=O)[O][Hg][c]1ccccc1 | 4
COC(=O)[C@]1(C)CCC[C@]2(C)c3ccc(C(C)C)cc3C(=O)CC12 (stereo partly shown) | 89
COc1cc(S(C)=O)ccc1-c1nc2cccnc2[nH]1 (stereo not shown) | 237
CCCCC(CC)CNC(=N)NC(=N)NCCCCCCNC(=N)NC(=N)NCC(CC)CCCC.Cl.Cl (stereo not shown) | 36
CCCCCCCCCCCCCCCCOP(=O)([O-])OCC[N+](C)(C)C | 79
N[C@@H](Cc1ccccc1)C(=O)N[C@@H](Cc1ccc(O)cc1)C(=O)O (H-Phe-Tyr-OH) | 112
O=C(CCCN1CCN(c2ccccn2)CC1)c1ccc(F)cc1 | 111
CCCCCCCCCc1ccc(O)cc1 | 107
CCCc1nc2c(C)cc(-c3nc4ccccc4n3C)cc2n1Cc1ccc(-c2ccccc2C(=O)O)cc1 | 171
Oc1c(I)cc(I)c2cccnc12 | 97

SMILES | NORMALIZED SGLT1 ACTIVITY (%)
O=C(O)c1cc(O)c2ccccc2n1 | 97
C#CCCCCCCCCCCCC(O)CC(O)COC(C)=O.C=CCCCCCCCCCCCC(O)CC(O)COC(C)=O (stereo not shown) | 197
COc1cc(OC)c2c(=O)c(-c3ccccc3)coc2c1 | 336
Cc1cccc(C)c1NC(=O)C1CCCCN1C.Cl (stereo not shown) | 83
CC[C@H](C)[C@H](N)C(=O)N1CCC[C@H]1C(=O)N[C@H](C(=O)O)[C@@H](C)CC | 98
CC(=O)O[C@@H]1CC2C(C)(C)CCC(=O)[C@]2(C)C2CC[C@@]3(C)[C@H](c4ccoc4)OC(=O)C4OC43[C@@]21C (stereo partly shown) | 126
O=C(O)c1cc2cc(Cl)ccc2[nH]1 | 238
C[N+](C)(C)CCCCCC[N+](C)(C)C.[Br-].[Br-] | 95
C#CCN(C)Cc1ccccc1.Cl | 134
CC(C)CCCC(C)[C@H]1CCC2C3CC=C4C[C@@H](O)CC[C@]4(C)C3CC[C@@]21C (stereo partly shown) | 120
COc1c2ccoc2cc2oc(C)cc(=O)c12 | 165
CCCCCc1c2c(cc(O)c1C(=O)O)OC(=O)c1c(cc(OC)cc1C(=O)CCCC)O2 | 152
Oc1ccc(Cl)c2cccnc12 | 208
C[C@@H]1[C@H]2[C@H](O[C@@H]3O[C@H](CO)[C@@H](O)[C@H](O)[C@H]3O)OC=C(C(=O)O)[C@H]2C[C@@H]1O | 123
Cc1c(O)c(C(=O)CC(C)C)c2oc3c(C(=O)CC(C)C)c(O)c(C)c(O)c3c2c1O | 107
C[C@@H]1C(=O)O[C@H]2[C@H]1CC[C@@]1(C)C=CC(=O)[C@@]3(C)O[C@@]213 | 96
C[n+]1c2cc(N)ccc2cc2ccc(N)cc21.[Cl-] | 169
N#Cc1ccc2c(c1)N(CCCN1CCC(O)CC1)c1ccccc1S2 | 75
CC1(C)S[C@@H]2[C@H](NC(=O)Cc3ccccc3)C(=O)N2[C@H]1C(=O)[O-].[K+] | 115
CC1=C(/C=C/C(C)=C/C=C/C(C)=C/C=C/C=C(C)/C=C/C=C(C)/C=C/C(=O)[C@]2(C)C[C@@H](O)CC2(C)C)C(C)(C)C[C@H](O)C1 | 103
CSc1ccc2c(c1)C(N1CCN(C)CC1)Cc1ccccc1S2.O=C(O)/C=C\C(=O)O (stereo not shown) | 115
COC(=O)[C@H]1[C@H]2C[C@H]3c4[nH]c5cc(OC)ccc5c4CCN3C[C@H]2C[C@@H](OC(=O)c2cc(OC)c(OC)c(OC)c2)[C@@H]1OC | 345
CN(C)CCC=C1c2ccccc2C=Cc2ccccc21.Cl | 50

SMILES | NORMALIZED SGLT1 ACTIVITY (%)
O=c1ccc2cc(O)c(O)cc2o1 | 134
CN(Cc1cc(Br)cc(Br)c1N)C1CCCCC1.Cl | 44
O=P(O)(O)O.c1ccc(CN(CC2=NCCN2)c2ccccc2)cc1 | 87
CCOP(=S)(OCC)Oc1nc(Cl)c(Cl)cc1Cl | 35
CC(CCc1ccccc1)NCC(O)c1ccc(O)c(C(N)=O)c1.Cl (stereo not shown) | 76
CN(C)c1ccc(C(=C2C=CC(=[N+](C)C)C=C2)c2ccc(N(C)C)cc2)cc1.[Cl-] | 43
CN1CCCN=C1COC(=O)C(O)(c1ccccc1)C1CCCCC1.Cl (stereo not shown) | 43
N#Cc1c(Cl)c(Cl)c(Cl)c(C#N)c1Cl | 76
CC[C@@H](CO)NCCN[C@@H](CC)CO.Cl.Cl | 90
COc1cc(OC)c(OC)cc1C=O | 189
CC(=O)[C@H]1CCC2C3CCC4=CC(=O)CC[C@]4(C)C3CC[C@@]21C (stereo partly shown) | 38
COC(=O)C1[C@H]2C[C@H]3c4[nH]c5ccccc5c4CCN3C[C@@H]2CC[C@@H]1O.Cl (stereo partly shown) | 120
CNC(=O)O/N=C(/C)SC | 76
CC(NCCC(c1ccccc1)c1ccccc1)c1ccccc1.Cl (stereo not shown) | 48
CCCn1c(=O)c2nc(C3CCCC3)[nH]c2n(CCC)c1=O | 180
ClC1=C(Cl)C2(Cl)C3C4CC(C5OC45)C3C1(Cl)C2(Cl)Cl (stereo not shown) | 136
Cc1nc2ccccn2c(=O)c1CCN1CCC(C(=O)c2ccc(F)cc2)CC1 | 129
Cc1ccc2c(Cl)cc(Cl)c(O)c2n1 | 100
CCCCc1nc(Cl)c(CO)n1Cc1ccc(-c2ccccc2-c2nnn[nH]2)cc1 | 249
CCOP(=S)(OCC)SCCSCC | 77
ClC1=C(Cl)C2(Cl)C3C4C=CC(C4)C3C1(Cl)C2(Cl)Cl (stereo not shown) | 96
CC(=O)Oc1ccccc1C(=O)O | 112
COc1cc2ccc(=O)oc2c(O)c1O | 142

SMILES | NORMALIZED SGLT1 ACTIVITY (%)
C[C@]12CCC(=O)C=C1CCC1C2CC[C@@]2(C)C1CC[C@@H]2O (stereo partly shown) | 98
CCOP(=S)(OCC)SCSCC | 47
CC1(C)NC(=O)N(c2ccc([N+](=O)[O-])c(C(F)(F)F)c2)C1=O | 222
CC1(C)C(=O)C=C[C@@]2(C)C1=C(O)C(=O)[C@]1(C)C2CC[C@@]2(C)[C@H](c3ccoc3)C[C@H]3O[C@]321 (stereo partly shown) | 45
COc1ccc(C[C@H](N)C(=O)N[C@@H]2[C@@H](CO)OC(n3cnc4c(N(C)C)ncnc43)[C@@H]2O)cc1.Cl.Cl (stereo partly shown) | 116
O=C1CCCC2C3CC(CN12)[C@@H]1CCCCN1C3.[O-][Cl+3]([O-])([O-])O (stereo partly shown) | 97
COc1ccc(/C=C/c2cc(O)cc(O)c2)cc1 | 198
Cl.OC(CCN1CCCCC1)(c1ccccc1)C1CCCCC1 (stereo not shown) | 69
COc1ccc2c(c1)OC/C(=C/c1ccc(O)c(O)c1)C2=O | 249
NC(Cc1c[nH]cn1)C(=O)Nc1ccc2ccccc2c1 (stereo not shown) | 153
O=C1C=CC(=C(c2ccc(O)cc2)c2ccc(O)cc2)C=C1 | 78
CCOP(=S)(OCC)SCn1c(=O)oc2cc(Cl)ccc21 | 57
Cc1cc(C2CCCCC2)n(O)c(=O)c1.NCCO | 182
CCC[C@@H]1CCCCN1 | 85
Cc1ccc(O)c(C(CCN(C(C)C)C(C)C)c2ccccc2)c1.O=C(O)C(O)C(O)C(=O)O (stereo not shown) | 78
CC(C)COCC(CN(Cc1ccccc1)c1ccccc1)N1CCCC1.Cl (stereo not shown) | 48
CN[C@@H]1[C@@H](O)C(OC2[C@@H](N)C[C@@H](N)[C@H](O[C@H]3O[C@H](C(C)O)[C@@H](O)[C@H](O)[C@H]3N)[C@H]2O)OC[C@]1(C)O.O=S(=O)(O)O.O=S(=O)(O)O (stereo partly shown) | 82
CC1(C)CC[C@@]2(C(=O)O)C(C1)C1=CCC3[C@@]4(C)CC[C@H](O)C(C)(C)C4CC[C@@]3(C)[C@]1(C)C[C@@H]2O (stereo partly shown) | -6
CCC(CCC(C)[C@H]1CCC2C3CC=C4C[C@@H](O)CC[C@]4(C)C3CC[C@@]21C)C(C)C (stereo partly shown) | 106
CCCCCCCCCN1C[C@H](O)[C@@H](O)[C@H](O)[C@H]1CO | 83.2
COc1cc2c(cc1O)C(Cc1ccc(O)cc1)N(C)CC2 (stereo not shown) | 89
C=Cc1c(C)c2[n]3c1C=c1c(C)c(CC)c4[n]1[Cu]31[n]3c(c(C)c5c3C(=c3c(CCC(=O)[O-])c(C)c([n]31)=C2)C(C(=O)[O-])C5=O)C=4.[Na+].[Na+] (stereo not shown) | 94
